Drawing on PubChem BioAssay (EPA / NIEHS), this text covers outcome and AC50 for 22 compounds.

Activity calls are given as the source filed them. The calls were made as follows: active = hit-call score of the fitted dose curve at least 0.9, where 1 is the maximum; inactive = score below 0.9.

Common to all, as to conditions: mRNA level, 48 h; actives raise or lower the signal
Read-out in experiment [1]: Peroxisomal acyl-coenzyme A oxidase 1 (ACOX1) gene, ACOX1 (gene 51)
Kind of experiment: LTEA_HepaRG_ACOX1: Life Technologies and Expression Analysis (LTEA) Assay for Peroxisomal acyl-coenzyme A oxidase 1 (ACOX1) gene using HepaRG (AID 2283467). The gist of the method:
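HepaRG cells, plated 48 h then switched to serum-free induction medium, were exposed in duplicate for 48 h to 8-point half-log concentrations up to 100 uM in 0.5% DMSO. ACOX1 mRNA was measured by qRT-PCR, normalized to ACTB/GAPDH/POLR2A, and fitted bidirectionally versus DMSO.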

Read-out in experiment [2]: Alkaline Phosphatase, Placental (ALPP) gene, ALPP (gene 250)
The experiment in a line: LTEA_HepaRG_ALPP: Life Technologies and Expression Analysis (LTEA) Assay for Alkaline Phosphatase, Placental (ALPP) gene using HepaRG (AID 2283468).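 As to AC50: differentiated human HepaRG liver cells in serum-free induction medium.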 The gist of the method:
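ALPP transcript level, measured by qRT-PCR and normalized to three housekeeping genes (ACTB, GAPDH, POLR2A), after 48 h dosing of differentiated HepaRG in serum-free induction medium. Top concentration 100 uM with half-log dilutions (8 points, 0.5% DMSO, duplicates); bidirectional fitting relative to DMSO.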

Read-out in experiment [3]: Bcl-2 (BAD) gene, BAD (gene 572)
Kind of experiment: LTEA_HepaRG_BAD: Life Technologies and Expression Analysis (LTEA) Assay for Bcl-2 (BAD) gene using HepaRG (AID 2283469). A digest of the protocol:
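Differentiated HepaRG cells were exposed in duplicate in 0.5% DMSO for 48 h to eight-point half-log concentrations up to 100 uM. BAD mRNA was measured by Fluidigm TaqMan qRT-PCR, normalized to ACTB, GAPDH and POLR2A, and fitted bidirectionally against DMSO.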

Read-out in experiment [4]: Bcl-2 (BAX) gene, BAX (gene 581)
The experiment in a line: LTEA_HepaRG_BAX: Life Technologies and Expression Analysis (LTEA) Assay for Bcl-2 (BAX) gene using HepaRG (AID 2283470). The gist of the method: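 HepaRG (human liver), 48 h exposure, duplicate wells. 8-pt curve, half-log from 100 uM, 0.5% DMSO. BAX transcript by TaqMan qRT-PCR; ACTB/GAPDH/POLR2A normalization; gain or loss vs DMSO baseline.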

Read-out in experiment [5]: adenosine kinase (ADK) gene, ADK (gene 132)
The experiment in a line: LTEA_HepaRG_ADK: Life Technologies and Expression Analysis (LTEA) Assay for adenosine kinase (ADK) gene using HepaRG (AID 2283471). The gist of the method: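 Differentiated HepaRG cells dosed 48 h in serum-free induction medium, 0.5% DMSO vehicle, eight half-log concentrations from 100 uM, in duplicate. ADK mRNA by TaqMan qRT-PCR normalised to ACTB, GAPDH, POLR2A; bidirectional fit versus DMSO.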

Read-out in experiment [6]: Alpha-fetoprotein (AFP) gene, AFP (gene 174)
Kind of experiment: LTEA_HepaRG_AFP: Life Technologies and Expression Analysis (LTEA) Assay for Alpha-fetoprotein (AFP) gene using HepaRG (AID 2283472). A digest of the protocol:
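HepaRG, single lot; 48 h post-plating -> serum-free induction medium; cpd 8-pt, 100 uM top, half-log, 0.5% DMSO, duplicate, 48 h. RNA -> qRT-PCR AFP, norm ACTB/GAPDH/POLR2A. Bidirectional fit vs DMSO.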

Read-out in a further experiment: BCL2L11 (gene 10018)
Kind of experiment: LTEA_HepaRG_BCL2L11: Life Technologies and Expression Analysis (LTEA) Assay for Bcl-2 (BCL2L11) gene using HepaRG (AID 2283473). The gist of the method: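 BCL2L11 transcript levels are measured by Fluidigm qRT-PCR, normalized to three housekeeping genes. HepaRG cultures were plated 48 h, then treated 48 h with test chemical (top 100 uM, half-log, 0.5% DMSO vehicle); curves were fitted bidirectionally against DMSO.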

Read-out in experiment [7]: Apolipoprotein A-V (APOA5) gene, APOA5 (gene 116519)
The experiment in a line: LTEA_HepaRG_APOA5: Life Technologies and Expression Analysis (LTEA) Assay for Apolipoprotein A-V (APOA5) gene using HepaRG (AID 2283474). A digest of the protocol:
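APOA5 transcript levels were quantified by qRT-PCR, normalized to three housekeeping genes, after 48 h chemical treatment of HepaRG cells (8 points, 100 uM maximum, half-log steps, 0.5% DMSO). Curves fitted in both directions against vehicle.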

Read-out in experiment [8]: Apoptosis regulator Bcl-2 (Homo sapiens) (UniProt P10415)
The experiment in a line: LTEA_HepaRG_BCL2: Life Technologies and Expression Analysis (LTEA) Assay for Bcl-2 gene using HepaRG (AID 2283475). The gist of the method:
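HepaRG, plated 48 h then switched to serum-free induction medium; dosed 48 h, 8 conc. (max 100 uM, half-log steps), duplicate, 0.5% DMSO. Lysis in RLT, RNA isolated, TaqMan qRT-PCR for BCL2; ACTB/GAPDH/POLR2A normalisation; bidirectional fit vs DMSO.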

Read-out in experiment [9]: Bcl-2 (BID) gene, BID (gene 637)
Kind of experiment: LTEA_HepaRG_BID: Life Technologies and Expression Analysis (LTEA) Assay for Bcl-2 (BID) gene using HepaRG (AID 2283476). A digest of the protocol:
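Transcript levels of BID, measured by qRT-PCR and normalized to three housekeeping genes, were fitted bidirectionally against DMSO controls. Cells were HepaRG, dosed 48 h at up to 100 uM.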

Sequence of Apoptosis regulator Bcl-2 (Homo sapiens) (P10415 whole entry, looked up): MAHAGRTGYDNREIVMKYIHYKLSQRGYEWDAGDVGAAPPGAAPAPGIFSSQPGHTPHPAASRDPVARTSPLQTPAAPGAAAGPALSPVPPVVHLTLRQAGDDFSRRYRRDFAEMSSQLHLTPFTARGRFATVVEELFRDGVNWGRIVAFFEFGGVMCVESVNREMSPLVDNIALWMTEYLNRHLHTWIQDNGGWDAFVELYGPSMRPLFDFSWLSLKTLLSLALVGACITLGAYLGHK

With `O=[N+]([O-])C(CO)(CO)CO`, the result in [1], in [2], in experiment [3], in [4], in experiment [5] and in experiment [6] was inactive. Further, the outcome (with BCL2L11 (gene 10018); in experiment [7]; in [8]; in experiment [9]) was inactive.
As to `Cc1cccc([N+](=O)[O-])c1C`, the result in experiment [1], in [2], in [3], in experiment [4], in experiment [5] and in experiment [6] was inactive. Moreover, the outcome (with BCL2L11 (gene 10018); in [7]; in experiment [8]; in experiment [9]) was inactive.
With `NS(=O)(=O)c1cc2c(cc1Cl)NCNS2(=O)=O`, the result in experiment [1], in experiment [2], in experiment [3], in experiment [4], in [5] and in experiment [6] was inactive. The compound was classed as inactive (with BCL2L11 (gene 10018); in experiment [7]; in experiment [9]).
For `NC(=O)Cn1c(=O)cc(CCN2CCN(c3nccc4sccc34)CC2)c2ccc(F)cc21`, the compound was called inactive (in experiment [1]; in experiment [3]; in experiment [5]; with BCL2L11 (gene 10018); in [9]). Also, the AC50 is 50 µM (active) in [2], 29 µM (active) in experiment [4] and 50 µM (active) in experiment [6].
As for `COC(=O)c1ccc(O)cc1`, the result in experiment [1], in experiment [2], in experiment [3], in [4], in experiment [5] and in [6] was inactive. The compound was called inactive (with BCL2L11 (gene 10018); in experiment [8]; in experiment [9]).
Regarding `Nc1nc(N)c2nc(CNc3ccc(C(=O)N[C@@H](CCC(=O)O)C(=O)O)cc3)cnc2n1`, the compound was classed as inactive (in [1]; in experiment [2]; in [3]; in [4]; in experiment [5]; in the experiment with BCL2L11 (gene 10018)). The call in experiment [7], in [8] and in experiment [9] was inactive. For the same compound, the AC50 in experiment [6] is 0.11 µM (active).
Consider `NCCO`, for which the call in experiment [1], in experiment [2], in [3], in [4], in experiment [5] and in experiment [6] was inactive. For the same compound, the outcome (in the experiment with BCL2L11 (gene 10018); in experiment [7]; in experiment [9]) was inactive.
Consider `COCCOCCOC`, for which the concentration at half-maximal activity (AC50) in experiment [1] is 9.92 µM (active); in [3] it was 1.39 µM (active); in experiment [5], 2.17 µM (active); in [6], 0.517 µM (active); in experiment [8], 0.723 µM (active); in experiment [9] it was 1.05 µM (active). Moreover, the result (in experiment [2]; in experiment [4]; with BCL2L11 (gene 10018); in experiment [7]) was inactive.
Turning to `Cc1nc(-c2ccc3c(c2)CCN(CCC2CCC(NC(=O)/C=C/c4ccc(F)cc4)CC2)CC3)no1` (stereo not drawn), the call in [1], in experiment [2], in experiment [3], in [4], in experiment [5] and in experiment [6] was inactive. Further, the compound was classed as inactive (with BCL2L11 (gene 10018); in [7]; in experiment [9]).
For `FC(F)(F)C(F)(F)C(F)(F)C(F)(F)C(F)(F)C(F)(F)CCI`, the call in [1], in experiment [2], in experiment [3], in [4], in experiment [5] and in experiment [6] was inactive. Moreover, the outcome (in the experiment with BCL2L11 (gene 10018); in experiment [7]; in experiment [9]) was inactive.
For `NCC1(Cc2noc(=O)[nH]2)CCCCC1`, the compound was classed as inactive in experiment [1], in [2], in experiment [3], in experiment [4], in experiment [5] and in experiment [6]. Moreover, the outcome (in the experiment with BCL2L11 (gene 10018); in experiment [8]; in experiment [9]) was inactive.
Regarding `COc1cc(C=O)ccc1O`, the result in [1], in experiment [2], in [3], in experiment [4], in [5] and in experiment [6] was inactive. The compound was called inactive (with BCL2L11 (gene 10018); in experiment [8]; in [9]).
For `c1cc(-c2ccncc2)ccn1`, the call in experiment [1], in [2], in [3], in [4], in experiment [5] and in experiment [6] was inactive. Besides, the call (with BCL2L11 (gene 10018); in experiment [9]) was inactive.
Turning to `Cc1oc(-c2ccccc2)nc1CCOc1cccc2c1ccn2CCC(=O)O`, the AC50 in [1] is 0.106 µM (active); in [2] it was 63 µM (active); in experiment [4], 50 µM (active); in experiment [6] it was 80.8 µM (active); in the experiment with BCL2L11 (gene 10018), 14.1 µM (active); in experiment [8], 86.3 µM (active). The compound was called inactive in experiment [3], in experiment [5] and in experiment [9].
Take `CC1(C)NC(=O)NC1=O`: the compound was classed as inactive in experiment [1], in [2], in experiment [3], in [4], in experiment [5] and in experiment [6]. Also, the call (in the experiment with BCL2L11 (gene 10018); in experiment [7]; in [8]; in [9]) was inactive.
`CCNc1cccc(C)c1`: the call in experiment [1], in experiment [2], in experiment [3], in experiment [4], in experiment [5] and in experiment [6] was inactive. The compound was classed as inactive (in the experiment with BCL2L11 (gene 10018); in experiment [8]; in experiment [9]).
For the compound `CC1(C)CC(N=C=O)CC(C)(CN=C=O)C1` (stereo not drawn), the outcome in [1], in experiment [2], in [3], in [4], in [5] and in experiment [6] was inactive. Further, the outcome (with BCL2L11 (gene 10018); in experiment [9]) was inactive.
On to `Cc1ccc2ncccc2c1`, for which the call in [1], in [2], in experiment [3], in experiment [4], in experiment [5] and in experiment [6] was inactive. Also, the outcome (with BCL2L11 (gene 10018); in [7]; in experiment [9]) was inactive.
Regarding `Cc1ccc(Cl)cc1`, the call in experiment [1], in experiment [2], in [3], in experiment [4], in [5] and in experiment [6] was inactive. The call (in the experiment with BCL2L11 (gene 10018); in experiment [9]) was inactive.
Consider `CC(=O)C(C)=CC1C(C)=CCCC1(C)C` (stereo not drawn), for which the compound was classed as inactive in [1], in experiment [2], in experiment [3], in experiment [4], in experiment [5] and in [6]. The compound was classed as inactive (in the experiment with BCL2L11 (gene 10018); in experiment [7]; in experiment [9]).
For `COCCOC[C@H](CC1(C(=O)NC2CCC(C(=O)O)CC2)CCCC1)C(=O)Oc1ccc2c(c1)CCC2` (stereo partly drawn), the call in experiment [1], in experiment [2], in experiment [3], in experiment [4], in experiment [5] and in experiment [6] was inactive. Besides, the compound was called inactive (in the experiment with BCL2L11 (gene 10018); in experiment [9]).
In the case of `COc1ccc(S(=O)(=O)N2C(=O)[C@@](c3ccccc3OC)(N3C[C@H](O)C[C@H]3C(=O)N(C)C)c3cc(Cl)ccc32)c(OC)c1`, the half-maximal activity concentration (AC50) is 17.6 µM (active) in [1]; 29.5 µM (active) in experiment [2]; 19 µM (active) in [4]; 12.1 µM (active) in experiment [5]; 29.4 µM (active) in [6]; 63.4 µM (active) in the experiment with BCL2L11 (gene 10018). Moreover, the AC50 in experiment [7] is 38.5 µM (active). Moreover, the compound was called inactive in experiment [3] and in experiment [9].
